The results in this text go back to PubChem BioAssay (NCI).

Some test systems named below: SR leukemia; RPMI-8226 leukemia; OVCAR-8 ovarian; OVCAR-5 ovarian; OVCAR-4 ovarian; SK-OV-3 ovarian; IGROV1 ovarian; OVCAR-3 ovarian; HS 578T breast; NCI/ADR-RES ovarian; BT-549 breast; MDA-MB-435 melanoma; SW-620 colon; MCF7 breast; HCT-116 colon; HCC-2998 colon; KM12 colon; T-47D breast.
Holding throughout (experiment): NCI-60 one-dose screen, 48 h (100 = growth as untreated, 0 = no growth, -100 = all killed)
What all share (conditions): 10 µM unless noted

Molecules are shown by their SMILES. This is part of a sample that, as a whole, favours compounds with a hit. Of some 83,000 tested, about 20% had one in any assay.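 Each cell line was grown in a 96-well plate and treated with one concentration of compound for 48 hours. Values below 10 were considered active.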 Unmarked numbers belong to inactive results. The source made the active and inactive calls.

As to `CC(=O)OCC1OC(OCC2OC(OC(C)=O)C(OC(C)=O)C(OC(C)=O)C2OC(C)=O)C(OC(C)=O)C(OC(C)=O)C1OC(C)=O` (stereo not given), the growth in the assay on SR leukemia was 98%; in the assay with RPMI-8226 leukemia it was 99.3%; in the assay with OVCAR-8 ovarian, 95.2%; with OVCAR-5 ovarian it was 101%; in the assay with OVCAR-4 ovarian, 107%; with SK-OV-3 ovarian, 89.9%. Further, the growth in the assay on IGROV1 ovarian was 106%; in the assay with OVCAR-3 ovarian, 109%; in the assay with HS 578T breast, 97.2%; with NCI/ADR-RES ovarian, 101%; in the assay with BT-549 breast, 100%; in the assay on MDA-MB-435 melanoma it was 104%. Also, the growth with SW-620 colon is 105%; in the assay with MCF7 breast, 94.9%; with HCT-116 colon, 99%; in the assay on HCC-2998 colon, 96.2%; with KM12 colon, 108%.
Turning to `CC1=C(C#N)C(C)(C)C(C#N)=C(C)N1`, the growth with SR leukemia is 95.8%; in the assay on RPMI-8226 leukemia it was 98.3%; in the assay with OVCAR-8 ovarian, 100%; in the assay on OVCAR-5 ovarian it was 87.7%; in the assay on OVCAR-4 ovarian, 99.2%; in the assay on SK-OV-3 ovarian, 110%. Also, the growth is 121% in the assay with IGROV1 ovarian; 107% in the assay on OVCAR-3 ovarian; 102% in the assay with HS 578T breast; 96.6% in the assay on T-47D breast; 100% in the assay with BT-549 breast; 105% with MDA-MB-435 melanoma. Besides, the growth with SW-620 colon is 102%; in the assay with MCF7 breast, 96.7%; with HCT-116 colon, 104%; with HCC-2998 colon, 108%; with KM12 colon, 103%.
Consider `CC(=O)Nc1ccc(S(=O)(=O)N2C(=O)CCC2C(=O)Nc2ccc(Br)cc2)cc1` (stereo not given), for which the growth was 16.9% with SR leukemia; 10.1% in the assay with RPMI-8226 leukemia; 47.5% in the assay with OVCAR-8 ovarian; 77.5% in the assay with OVCAR-5 ovarian; 25.5% in the assay on OVCAR-4 ovarian; 69.2% with SK-OV-3 ovarian. Besides, the growth was 37.4% with IGROV1 ovarian; 24.4% in the assay on OVCAR-3 ovarian; 56.6% with HS 578T breast; 41.8% with NCI/ADR-RES ovarian; 1.46% (active) in the assay with T-47D breast; 27.6% with MDA-MB-435 melanoma. For the same molecule, the growth in the assay with SW-620 colon is 38.2%; with MCF7 breast, 9.58% (active); in the assay with HCT-116 colon, 19.5%; with HCC-2998 colon, 49.4%; in the assay with KM12 colon, 23.1%.
On to `Nc1c(C(=O)Nc2cccc([N+](=O)[O-])c2)sc2nc3c(cc12)C(O)CCC3` (stereo not given), for which the growth was 21% in the assay with SR leukemia; 52% in the assay on RPMI-8226 leukemia; 82.3% with OVCAR-8 ovarian; 78.7% in the assay with OVCAR-5 ovarian; 80.2% with OVCAR-4 ovarian; 46.3% in the assay with SK-OV-3 ovarian. Besides, the growth was 52.5% with IGROV1 ovarian; 33.1% with OVCAR-3 ovarian; 71.8% in the assay on HS 578T breast; 47.8% with NCI/ADR-RES ovarian; 58.1% in the assay with BT-549 breast; -22.9% (active) in the assay on MDA-MB-435 melanoma. For the same molecule, the growth is 37.9% in the assay on SW-620 colon; 15.2% with MCF7 breast; 24.1% in the assay on HCT-116 colon; 87.6% with HCC-2998 colon; 33.4% with KM12 colon.
Turning to `CC(=O)Nc1ccc(S(=O)(=O)NC(CCC(=O)Nc2ccc(Cl)cc2)C(=O)O)cc1` (stereo not given), the growth is 77.9% in the assay with SR leukemia; 99.1% with RPMI-8226 leukemia; 97.4% with OVCAR-8 ovarian; 77.7% in the assay with OVCAR-5 ovarian; 94% with OVCAR-4 ovarian; 93.7% in the assay on SK-OV-3 ovarian. Further, the growth with IGROV1 ovarian was 112%; in the assay with OVCAR-3 ovarian, 107%; in the assay with HS 578T breast it was 98.4%; with NCI/ADR-RES ovarian, 100%; in the assay with T-47D breast it was 80.4%; with MDA-MB-435 melanoma it was 85.2%. Moreover, the growth in the assay with SW-620 colon is 99.6%; in the assay on MCF7 breast, 84.8%; in the assay on HCT-116 colon, 102%; in the assay on HCC-2998 colon, 103%; in the assay on KM12 colon, 94.5%.
With `FC(F)(F)c1cccc(-n2nnc3cnc(Nc4ccc(N5CCCCC5)cc4)nc32)c1`, the growth with SR leukemia was 29.2%; in the assay with RPMI-8226 leukemia, 90.9%; in the assay with OVCAR-8 ovarian, 37.5%; in the assay with OVCAR-5 ovarian it was 74.3%; in the assay with OVCAR-4 ovarian it was -9.56% (active); with SK-OV-3 ovarian, 80.2%. The growth in the assay on IGROV1 ovarian is 88.8%; in the assay with OVCAR-3 ovarian it was 82.4%; in the assay on HS 578T breast it was 76.5%; in the assay with NCI/ADR-RES ovarian, 76.9%; in the assay with MDA-MB-435 melanoma, 37.5%; in the assay on SW-620 colon, 35.7%. The growth in the assay on MCF7 breast was 71.2%; in the assay on HCT-116 colon, 4.87% (active); in the assay on HCC-2998 colon, 88.3%; with KM12 colon, 65.8%.
With `CCCCCCCCCN1C(=O)/C(=c2\sc3n(c2=O)C2C(NN=3)N(CC)C(=O)N2CC)c2ccccc21` (stereo not given), the growth in the assay with SR leukemia is 5.57% (active); with RPMI-8226 leukemia, 80.4%; in the assay with OVCAR-8 ovarian it was 36.7%; in the assay with OVCAR-5 ovarian, 80.8%; in the assay on OVCAR-4 ovarian it was 13.2%; in the assay on SK-OV-3 ovarian it was 93.7%. Moreover, the growth was 54.1% in the assay with IGROV1 ovarian; 21.1% in the assay on OVCAR-3 ovarian; 26.7% with HS 578T breast; 46.9% in the assay on NCI/ADR-RES ovarian; 82.2% in the assay on BT-549 breast; -9.54% (active) in the assay with MDA-MB-435 melanoma. Moreover, the growth with SW-620 colon was 30.5%; with MCF7 breast, 27.9%; with HCT-116 colon, 5.86% (active); in the assay on HCC-2998 colon, 102%; in the assay on KM12 colon, 9.43% (active).
`CCCCCCCCCCCCOB(OCCCCCCCCCCCC)OCCCCCCCCCCCC`: the growth in the assay on SR leukemia was 89.8%; in the assay with RPMI-8226 leukemia, 95.8%; in the assay on OVCAR-8 ovarian it was 101%; with OVCAR-5 ovarian it was 110%; in the assay with OVCAR-4 ovarian, 121%; in the assay on SK-OV-3 ovarian, -1.64% (active). For the same molecule, the growth was 107% in the assay with IGROV1 ovarian; 74.3% with OVCAR-3 ovarian; 107% in the assay with HS 578T breast; 97.6% with NCI/ADR-RES ovarian; 96.7% in the assay with BT-549 breast; 114% in the assay on MDA-MB-435 melanoma. For the same molecule, the growth is 117% in the assay with SW-620 colon; 97.5% in the assay on MCF7 breast; 123% in the assay on HCT-116 colon; 91.6% in the assay on HCC-2998 colon; 102% in the assay on KM12 colon.
